Measurements taken from PubChem BioAssay AID1159506 (National Center for Advancing Translational Sciences (NCATS), 2015).
In all, about 59,000 sequences were measured (the read-out: median about -0.00055, lowest 2% from about -2 on). This excerpt belongs to a sample that is enriched for the lowest values.

Experiment: Identification of proteins required for the processing of the EWS-FLI1 nascent transcript;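 note: robust z of luciferase light less the median z of siRNAs with the same seed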
Settings: TC32 Ewing sarcoma NR0B1-luc vs CMV-luc (EWS-FLI1 target promoter against control promoter), 48 h; screened at 20 nM (by protocol)
Outline: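 Genome-wide siRNA screen (Ambion v4.1, three siRNAs per gene, 20 nM final, RNAiMax) in Ewing sarcoma TC32 cells carrying NR0B1-promoter or CMV-promoter luciferase; OneGlo luciferase read 48 h post-transfection. Data normalized, z-score-MAD transformed and seed-adjusted.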

Row | Sequence | seed-corrected z-score
1 | UUCUCCAUCAAAUUAGCCG against LIN52 | 0.578
2 | ACCUCUUCAACAUCUAACC against GEMIN4 | 0.118
3 | UCUCUUCAGAGCGUGCACC against ANKRD54 | -0.161
4 | AAUACAAUGAGGAUGUUGC against MCHR2 | -0.242
5 | UGCAAUAGCAGAGUAUUCC against UBE2Q1 | 0.662
6 | UGUGCGAGAACAUUCCUGC against HIP1R | 0.0278
7 | UUCACGACGAUGAUUCCCU against DYNLRB1 | -0.1
8 | ACGGCCUCCACUAUGUUUC against RPS26P31 | 0.368
9 | UUCUUUCCGAUGAUACUGC against PCBP2 | -3.36
10 | AAAAACAACAGAAGCAUGC against TSPAN8 | 0.399
11 | UUUACGACGCAUCUCAGCC against ARCN1 | -2.64
12 | UUCACGGUCACAUUGCGCG against MAG | -0.22
13 | UUCCGUAAGACUGACACUC against REG4 | -15.5
14 | AAAGGCCCAACAUCUGACU against ZDHHC8P1 | 0.314
15 | UUCAUUUAAAUUCUAACAC against SYNC | 0.372
16 | AACUGAGUUGUAGAGCUGC against IL12RB1 | -0.226
17 | AGCUUGGAGAGUUUAGCCC against SLC46A1 | 0.256
18 | UACUUAACCGGGAAGCUAC against NUMB | -0.172
19 | UCUCGUUCGGUAAUCUUCC against PPP2R2C | -0.613
20 | UAUAUGAUUAACAAAACGG against XKR3 | 0.439
21 | UUGUAGACCAUGUUGGAGC against POLE | -0.71
22 | AAUGGAUUCAGUUACUUGC against TACSTD2 | -0.0397

Row | Sequence | seed-corrected z-score
23 | UUGGUUGUCAGAGUAGGUG against HSPA1L | -2.39
24 | UAGUUGUCCAACAUUGGUU against ZNF99 | -3.24
25 | UGAUCUAUCUUAGUCGCUC against POLQ | -0.0262
26 | UCAGUGACAACAUCACGGC against PPP2R5D | 0.201
27 | UCAUUUAGCUUUACCACCC against AHCYL1 | 0.0585
28 | UUGUUGUCAAUGUUAAUCG against SNX29P1 | -0.677
29 | AAACCUAUUCCUUCCAUUU against ARL6IP5 | 0.0394
30 | UCUCGAAACACCCUACUCC against MKNK1 | 0.234
31 | UGUCGUUUUUGUAUCCUUG against CAGE1 | -1.32
32 | UUCUGAUUCUGCUUGUUGG against MPRIP | -2.12
33 | UCAGGUAGCAGAGUACUGC against IL22RA1 | -0.631
34 | UUAGAAGCCCGCGUGAUGU against HS6ST3 | 0.236
35 | UGGGUAUUUGAUCUUGUCG against LZTR1 | -1.37
36 | AUAGGUUCCUGUCUGUUGG against PYCRL | 0.415
37 | UUAGCUGCAUGAUACCAGG against FAM151B | -2.3
38 | UUUGAUUGAGGCAUAUGCG against REEP6 | 1.08
39 | UCGCUUCCCAGAAUUGCUG against GPR65 | 1.15
40 | UUGGUGUCCGGAGAGGUGU against IRF3 | -0.0987
41 | UCACGGUCAUCAUCUAGGG against FOPNL | -2.56
42 | UCUUCAAUAAUGUGCAUCC against SEMA4G | 0.069
43 | UUCUAUCAAAUAUCCUUUG against LOC400940 | -0.132
44 | AAAAAUAUCUGUGAUUCUG against WNK1 | 0.399

Row | Sequence | seed-corrected z-score
45 | UUGGUUCCAUUGUAGGUCU against TSPAN3 | -0.422
46 | UCCCUGACAACUCCAGGGU against CLDN9 | 0.379
47 | UUUUGAACCAGGGUAGUUC against GNA15 | 0.0907
48 | UAUUUGAAGCUCCAGGGUG against FBXL15 | 0.429
49 | UGAACAUAAAUUCCAGCUC against CLEC2L | 0.442
50 | UUCGAACUAAGGCACGAGC against ABCB5 | -0.392
51 | UUGACCAUCAAGUAUUAGC against WDR47 | -10.6
52 | UUCAAAUCCCUAUUAAAGC against ARFIP1 | 0.962
53 | UUAAUGUAUGGGUUGACUC against PLS1 | -0.413
54 | UUGAUGGAUAGUCAUCACG against RBMX | -0.224
55 | UUAGAUCUUGAAAGAGUUC against ETV1 | -0.0727
56 | UAGAUGUGCAUGUAGGUGA against ADO | 0.279
57 | UAGGUUGUGACUGGUGGUG against ARID5A | -3.43
58 | UAGCAUGAAACUUUUGUUG against STK35 | 0.199
59 | UGAACCUCUAGACUCAUAG against ZDBF2 | -0.0347
60 | UAUACUCGAAAUGUGGUUC against KIAA1586 | -0.337
61 | UCAUGGGUCACGUCAGCUG against SLC2A1 | -0.895
62 | AUAGUUCCCUCGAUGAGGC against CCS | 0.322
63 | UCGGAAUAAAUUGAGCUGC against API5 | -16.5
64 | AAACCAAACAAGGAUACCU against C20orf173 | 2.47
65 | UGUUAUCCGAGUAUAAUAC against PSMD12 | -2.56
66 | UCUUAUGUAAUUGUUCCUC against KANSL1 | 0.324
